JMJD2E inh: inhibitors of human JMJD2E histone demethylase | AID 2147 | 230,000 tested, 1.6% active | Potency, µM (series often up to 57.1 µM), for the others: top-dose activity change, negative = inhibition, usual class: inhibitors | JMJD2E catalytic domain, FDH-coupled NADH fluorescence (FDH is formaldehyde dehydrogenase);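 further: potency means the concentration at half of the fitted maximal effect; 0% = wells with enzyme and -100% = buffer wells without enzyme; nearly all actives have a fitted effect of over 50% in size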
ALDH1A1 block: ALDH1A1 (human) enzyme inhibition | P00352 | Purified ALDH1A1, NADH fluorescence, propionaldehyde substrate | Potency, µM (doses to about 75.3 µM), without a hit: at the highest dose activity, negative = inhibition, usual class: inhibitors | 220,000 tested, 7.3% active | AID 1030;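 further: potency means the concentration at half of the fitted maximal effect; plate controls were no enzyme wells and a reference inhibitor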
PNC assembly inh: blocks assembly of the perinucleolar compartment; PC3M PTB-GFP, PNC prevalence imaging, 16 h; active compounds read low; activity change (PNC), negative = inhibition, % at 10 µM; AID 2417; 140,000 tested, 3.1% active;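 active means readout at or below -70, meaning at least 70% loss of cells showing the perinucleolar compartment, a nuclear body marking cancer cells; inconclusive means readout between -30 and a set limit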;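 further: plate controls were DMSO wells for no effect and camptothecin positive control wells for full effect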
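PC3M cells stably expressing PTB-GFP, 750–1000 cells/well, treated 16 h at 37 °C with compound (23 nl of library stock), in duplicate. After paraformaldehyde fixation and Hoechst stain, imaged at 20x; PNC prevalence scored by image analysis.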
HPGD block: blocks human HPGD enzyme activity; 150,000 tested, 4.3% active; purified HPGD, NADH fluorescence kinetic, PGE2 substrate; P15428; Potency, µM, for the others: at the highest dose activity change, negative = inhibition, hits mostly inhibitors; AID 894; further: potency means the concentration at half of the fitted maximal effect
Target sequence (P15428 whole entry, looked up): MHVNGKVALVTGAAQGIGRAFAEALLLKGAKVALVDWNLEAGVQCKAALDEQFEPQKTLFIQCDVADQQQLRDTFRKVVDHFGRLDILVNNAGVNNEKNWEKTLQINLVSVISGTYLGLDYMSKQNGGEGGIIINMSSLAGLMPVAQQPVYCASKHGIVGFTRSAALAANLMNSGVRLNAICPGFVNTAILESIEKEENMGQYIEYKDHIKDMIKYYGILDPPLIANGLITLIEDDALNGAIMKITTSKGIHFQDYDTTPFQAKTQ
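20 nM HPGD preincubated 15 min at room temperature with compound in 50 mM Tris-HCl pH 8, 0.01% Tween 20. Started with 1 mM NAD+ and 30 uM prostaglandin E2; NADH fluorescence (360/450 nm) read 5 times over 30-s intervals, last minus first.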
* = called active by the depositor; [ ] = dose if it differs, or a comment. In the library only some 11% were active in any assay of this set; here they are far more common. Unless noted, the call rests on the fitted dose curve; in most records, active means well fitted inhibition curve with a large enough effect (not every such curve was filed as active); inconclusive means small, poorly fitted or top-dose-only effect, or another doubt; inactive means no such curve, though single readings can be large or run the other way. Unless noted, on the % scale 0 is the no-effect control and ±100 the full control effect.

What do the screens show for `Nc1ccc2c(c1)C(=O)N(CC1CCCO1)C2=O` (stereo not given)?
JMJD2E inh: -4%; ALDH1A1 block: 8.9µM*; PNC assembly inh: 27; HPGD block: -5%

How did Cc1cc(C)c2c(CC(=O)O)coc2c1 do in these assays?
JMJD2E inh: 0%; ALDH1A1 block: -4%; PNC assembly inh: -9; HPGD block: 20µM*

How did CCOc1ccc(C2/C(=C(\O)c3ccc(OC)c(OC)c3)C(=O)C(=O)N2c2cc(C)on2)cc1OC (stereo not given) do in these assays?
JMJD2E inh: 1%; ALDH1A1 block: -3%; PNC assembly inh: 9; HPGD block: -13%

What do the screens show for `COc1ccc(N2C3=C(CC4=C2CC(C)(C)CC4=O)C(=O)CC(C)(C)C3)cc1`?
JMJD2E inh: inconclusive; ALDH1A1 block: inconclusive; PNC assembly inh: 31; HPGD block: inconclusive

What do the screens show for `CCCC(c1nnnn1C1CCCC1)N1CCN(C(=O)c2ccco2)CC1` (stereo not given)?
JMJD2E inh: -24%; ALDH1A1 block: inconclusive; PNC assembly inh: -21; HPGD block: 1%

Results for CC(=O)OC1C[C@]2(C)[C@@H](CC(O)C3[C@]4(C)CCC(O)C(C)[C@@H]4CC[C@]32C)/C1=C(/CCC=C(C)C)C(=O)O (stereo not given in full) ?
JMJD2E inh: 0%; ALDH1A1 block: 2%; HPGD block: -4%

Results for CCCn1c(SCC(=O)Nc2nonc2C)nnc1-c1ccoc1C ?
JMJD2E inh: 4%; ALDH1A1 block: 0%; PNC assembly inh: 6; HPGD block: -4%

What do the screens show for `O=C(O)CNC(=O)c1ccccc1O`?
ALDH1A1 block: -10%[13.5 µM]; HPGD block: inconclusive

How did O=C(NCc1ccccc1)C1=C[C@@H](c2ccc(Br)cc2)C[C@@H](OCCCCO)O1 do in these assays?
JMJD2E inh: -16%; ALDH1A1 block: 25µM*

How did O=C(c1ccc(-n2c(SCc3cc(F)ccc3F)nc3ccccc3c2=O)cc1)N1CCOCC1 do in these assays?
JMJD2E inh: 5%; ALDH1A1 block: 35µM*; PNC assembly inh: 22; HPGD block: -12%

Results for O=C1C(c2ccccc2)SC(=Nc2ccccc2)N1S(=O)(=O)c1ccccc1 (stereo not given) ?
JMJD2E inh: -29%; ALDH1A1 block: 3.2µM*; PNC assembly inh: -26; HPGD block: 14µM*

What do the screens show for `CC1(C)COC(c2cc([N+](=O)[O-])ccc2Cl)=N1`?
JMJD2E inh: -2%; ALDH1A1 block: 3%; PNC assembly inh: 8; HPGD block: -7%

Results for OC[C@@H]1O[C@H](n2cnc3c(/C=C(\O)c4ccccc4)ncnc32)[C@H](O)[C@@H]1O ?
ALDH1A1 block: -7%[13.5 µM]; HPGD block: 2%

What do the screens show for `C/C(N)=C(/C#N)C(=O)COC(=O)c1cc(C)n(-c2ccc(F)cc2)c1C`?
JMJD2E inh: 3%; ALDH1A1 block: 13µM*; PNC assembly inh: -129*; HPGD block: -27%

Results for CS(=O)(=O)N(CC(=O)Nc1ccc(S(=O)(=O)N2CCCC2)cc1)c1ccccc1F ?
JMJD2E inh: -15%; ALDH1A1 block: -9%; PNC assembly inh: inconclusive; HPGD block: -5%

How did COC(=O)[C@@]1(Cc2ccccc2)[C@H]2c3cc(C(=O)N4CCCC4)n(Cc4ccc(OC)c(OC)c4)c3C[C@H]2CN1C(=O)c1ccccc1 do in these assays?
JMJD2E inh: -7%; ALDH1A1 block: -4%; HPGD block: -4%

How did CCn1c(/C=C/Nc2ccccc2)[n+](CC)c2cc(Cl)c(Cl)cc21 do in these assays?
JMJD2E inh: -2%; ALDH1A1 block: 9%; PNC assembly inh: -96*; HPGD block: -2%

What do the screens show for `Cc1cc(C)c(S(C)(=O)=O)c(Oc2ccc(C(C)(C)C)cc2)n1`?
JMJD2E inh: 0%; ALDH1A1 block: 16µM*; PNC assembly inh: -1; HPGD block: -7%

Results for CC(C)(C)c1ccc(-c2nc(C=O)c3ccccn23)cc1 ?
JMJD2E inh: inconclusive; ALDH1A1 block: inconclusive; PNC assembly inh: -13; HPGD block: -29%

What do the screens show for `O=C(N/N=C/C=C/c1ccc([N+](=O)[O-])cc1)C1COc2ccccc2O1` (stereo not given)?
JMJD2E inh: -1%; ALDH1A1 block: 25µM*; PNC assembly inh: 8; HPGD block: -25%

Results for Cc1ccc(S(=O)(=O)CC(=O)N2CCOCC2)cc1 ?
JMJD2E inh: -3%; ALDH1A1 block: -5%

Results for C/C(=C\C(=O)c1ccc(Cl)cc1Cl)N(C)C ?
JMJD2E inh: -5%; ALDH1A1 block: 5.6µM*

How did O=C(Nc1nc2ccsc2c(=O)s1)c1ccc(Cl)cc1 do in these assays?
JMJD2E inh: 5%

How did NNC(=O)c1ccc2[nH]c3c(c2c1)CCCC3 do in these assays?
JMJD2E inh: 31%; ALDH1A1 block: 18µM*

Screening data (PubChem)
